Results filed as inconclusive are left out. Active and inactive are the calls of the source. Calls follow the shape of the dose curve; as a rule, active = well fitted activation curve with a large enough effect; inconclusive = small, poorly fitted or top-dose-only effect; inactive = no such curve, though single readings can be large or run the other way.

A short description of this experiment: Extended Characterization of HPGD Inhibitors: PGE2 Assay in LNCaP Cells. The conditions noted are these: PGE2 HTRF level, 16 h. The source says: The central role of HPGD is to inactivate prostaglandins such as prostaglandin E2 (PGE2) or prostaglandin D2 (PGD2). These prostaglandins are involved in a number of processes, including inflammation, differentiation, and cellular signaling, which makes HPGD an important target for pharmacological intervention. A number of prostaglandins of particular biological interest have been identified as substrates of HPGD. […] Over-production of PGE2 has been reported to promote tumor-associated neovascularization, cell proliferation, and tumor growth. […] In this orthogonal assay, we set out to measure if compounds were able to increase PGE2 production NIH Chemical Genomics Center [NCGC] NIH Molecular Libraries Probe Centers Network [MLPCN] MLPCN Grant: MH084681 Assay Submitter (PI): Structural Genomics Consortium
A549 cells, LNCaP cells or media were dispensed in 384-well plates (ProxiPlate-384 Plus, PerkinElmer, Shelton, CT) at 5,000 cells/9.9 uL/well using a CappAero384 multichannel pipette (Odense, Denmark). Separately on the plate, 10 uL of PGE2 calibration standards at a starting assay concentration of 5,000 pg/mL (1:2 dilution, 12-points, n = 1, prepared in media, Cisbio, Bedford, MA) were dispensed. Compounds (100 nL, final concentration range from 41.9 nM to 100 uM) were transferred using an ATS Acoustic Liquid Dispenser (EDC Biosystems, Fremont, CA). After being mixed using an automated liquid handler (CyBio, Jena, Germany), samples were incubated (37 deg C, 5% CO2, under a humidified atmosphere) for 16 hours. PGE2 labeled conjugates were added to each well, first 5 uL of PGE2-d2, followed by 5 uL of anti-PGE2-cryptate, centrifuged (1,500 rpm, 15 sec) and incubated (RT, protected from light) for 5 hours. Time-resolved fluorescence intensity (320 nm excitation, 615 and 665 nm emission) was measured using an Envision plate reader (PerkinElmer). Data was expressed as the ratio of 665 nm/615 nm emissions. Concentration (pg/mL) of samples were calculated from a 4-parameter logistic calibration curves of the PGE2 standards.
(Time-resolved FRET reads energy transfer from a long-lived donor to a nearby acceptor.)
Take `Cc1cc(-c2nnc3n2CCCCC3)c(C)n1-c1ccc(C(C)(C)C)cc1`: the Potency is 2.22 µM (active).
Take `COc1ccc(-n2c(C)cc(-c3nnc4n3CCCCC4)c2C)cc1`: the Potency is 2.8 µM (active).
`Cc1cc(-c2nnc3n2CCCCC3)c(C)n1-c1ccc(Cl)cc1`: the Potency is 2.22 µM (active).
Take `Cc1cc(-c2nnc3n2CCCCC3)c(C)n1-c1cccnc1`: the Potency was 4.43 µM (active).

The values above are taken from PubChem BioAssay AID743172 (National Center for Advancing Translational Sciences (NCATS), 2013).
